Results published in ChEMBL document CHEMBL3988442, “University of Dundee, Small-Polar-MMV Screening Library” (2021).

Tests used:
[1] = biological target: T1, Aspartate--tRNA(Asp/Asn) ligase (Mycobacterium tuberculosis (strain ATCC 25618 / H37Rv)) (UniProt P9WFW3); test: Assay for Asp RNA synthetase-1 from Mycobacterium tuberculosis; format: functional; set-up: scale not given: direction of the effect not stated beside the values; conditions: 30 µM; further: in the data most compounds retested in dose-response had high values
T1 sequence (whole entry): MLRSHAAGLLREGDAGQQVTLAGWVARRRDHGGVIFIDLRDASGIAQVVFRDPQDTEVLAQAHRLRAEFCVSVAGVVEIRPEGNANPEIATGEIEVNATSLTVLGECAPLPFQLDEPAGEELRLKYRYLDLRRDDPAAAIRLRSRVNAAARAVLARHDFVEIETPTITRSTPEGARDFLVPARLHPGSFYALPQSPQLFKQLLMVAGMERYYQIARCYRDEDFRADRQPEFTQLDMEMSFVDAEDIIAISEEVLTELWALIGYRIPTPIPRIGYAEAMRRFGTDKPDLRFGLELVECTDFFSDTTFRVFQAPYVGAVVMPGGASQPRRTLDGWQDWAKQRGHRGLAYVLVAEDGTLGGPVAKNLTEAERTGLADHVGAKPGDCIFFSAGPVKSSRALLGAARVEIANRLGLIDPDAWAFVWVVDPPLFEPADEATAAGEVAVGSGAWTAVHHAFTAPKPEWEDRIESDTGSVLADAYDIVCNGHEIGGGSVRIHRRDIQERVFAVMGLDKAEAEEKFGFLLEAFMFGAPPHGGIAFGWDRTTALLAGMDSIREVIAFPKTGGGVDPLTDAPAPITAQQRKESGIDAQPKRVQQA

[2] = biological target: Shiga toxin 2 (Escherichia coli O157:H7) (UniProt P09385+P09386); test: E. coli 0.157:H7 Shiga Toxin SOP - stx2 screening assay; format: functional; set-up: scale not given: direction of the effect not stated beside the values; conditions: 30 µM

SMILES | Percent Effect [1] [%] | Percent Effect [2] [%]
O=C(c1cn(-c2ccccc2Cl)nn1)N1CCCSCC1 | 0.212 | 5.41
COc1ccccc1C(=O)N1CC(Cc2nccc3ccn(C)c23)C1 | -0.878 | -11.7
COc1ccccc1C(=O)NC(C)CC(=O)O (centres undefined) | -5.28 | -19.9
COC(=O)COc1cccc(NS(=O)(=O)c2cc(C(=O)O)cs2)c1 | -3.15 | -53.3
CN(Cc1ccc2c(c1)OCCO2)C(=O)Cn1cccnc1=O | -2.54 | -20.6
CCc1n[nH]c(C2CN(Cc3nnc(C4CC4)n3C)CCO2)n1 (centres undefined) | -0.577 | 9.55
COc1ccc(CC(=O)N2CCc3nnc(N(C)C)cc3C2)cc1F | 2.43 | -57.1
CN(c1ccncn1)C1CC2(CCN(C(=O)c3cccs3)C2)C1 (centres undefined) | -6.21 | -35.5
CN(Cc1ccc2c(c1)OCCO2)C(=O)NCCc1cnn(C)c1 | 3 | 26.7
CN(Cc1ccccc1)C1COC2(CCN(Cc3nccs3)CC2)C1 (centres undefined) | -2.36 | -24.7
Cc1cnn(CC2CCCN2C(=O)c2cnc3n[nH]c(C)c3c2)c1 (centres undefined) | -3.6 | -40.6
Cc1c(CN2CCCC(c3[nH]ncc3S(C)(=O)=O)C2)cnn1C (centres undefined) | -0.927 | -23.4
CCOC(=O)N1CCN(C(=O)c2sc(-c3ccccc3F)nc2C)CC1 | 3.76 | -8.58
Cc1nc(C2CCCN(C(=O)c3ccc(N4CCCC4)nc3)C2)no1 (centres undefined) | -2.58 | -1.41
N#Cc1ccc(C(=O)N2CCC3(CC2)C(=O)Nc2ccccc23)cn1 | 6.62 | 1.52
Cc1nn(C)c(C)c1CC(=O)N1CCCC(n2cccn2)C1 (centres undefined) | -4.75 | 20.6
O=C(NCCN1CCCc2ccccc21)c1scnc1Cl | -4.16 | 0.202
CCCn1[nH]cc/c1=N\C(=O)CN1CCCC1c1c(C)nn(C)c1C (centres undefined) | -0.979 | -11
Nc1nc2nc(C3CCCN(C(=O)c4cscn4)C3)ccc2s1 (centres undefined) | 0.603 | -35.5
Cc1noc(C2CCC3(CCN(C(=O)c4c(C)noc4C)CC3)O2)n1 (centres undefined) | -3.06 | 16.1
CC(Cn1cccn1)NC(=O)Nc1ccc(F)cc1 (centres undefined) | 1.84 | -31.3
O=C(NCC1CC1)c1nc(COc2ccc3c(c2)OCO3)no1 | -5.11 | -58.6
Cc1noc(C(C)N2CCN(CCCN3CCCC3=O)CC2)n1 (centres undefined) | 0.409 | 4.39
CCc1ccc(NC(=O)c2cnc(N3CCN(C)CC3)nc2C)cc1 | -0.248 | -28
Clc1ccc2cccnc2c1CN1CCCC(Cn2cncn2)C1 (centres undefined) | -1.86 | -6.27
O=C(NCc1ccco1)[C@H]1C[C@H]2OCC[C@H]2N(S(=O)(=O)C2CC2)C1 | 0.786 | -24.1

SMILES | Percent Effect [1] [%] | Percent Effect [2] [%]
Cn1ccnc1-c1cccc(NC(=O)NCCCO)c1 | -2.56 | -54.8
CN1CCN(C(=O)[C@H]2C[C@@H]3CCN(c4ncc(F)cn4)C[C@@H]3O2)CC1 | -1.43 | -18.9
O=C([C@@H]1C[C@@H]2CCN(CCc3ccccc3)C[C@H]2O1)N1CCCC1 | -0.868 | -14.6
Cn1cnc2c1C(COCc1ccccc1)N(Cc1ccncc1)CC2 (centres undefined) | 2.91 | -1.07
CC(C)c1nccn1-c1cccc(C2CCN(C)CC2)n1 | -1.47 | -33.7
Cc1ccc(NC2CCN(C(=O)CCNS(C)(=O)=O)CC2)nn1 | -2.45 | -0.275
CC(C)(C)c1cn2nc(N3CCOC(Cn4cncn4)C3)sc2n1 (centres undefined) | -2.01 | -8.88
CCc1nccn1-c1cncc(C2CCCN2Cc2cccnc2)n1 (centres undefined) | 5.87 | -37.2
CC(NC(=O)NCc1ccc(Cl)s1)c1ccccn1 (centres undefined) | -0.451 | -14.6
Cc1nc(-c2ccccc2F)sc1C(=O)N1CCN(C)CC1 | 1.4 | -0.463
O=C(c1ccc2c(c1)CCCC2)N1CCOCC1c1ncon1 (centres undefined) | -2.09 | 0.194
Cc1ccoc1-c1nnc(CNCC2CCCN2c2cccnn2)o1 (centres undefined) | -2.62 | 5.85
COc1ccc(-c2nc(CN3CCc4c(ncn4C)C3)cs2)cc1 | -3.7 | -71.2
O=C(NCCOc1ccc(F)c(F)c1)NCc1ccncc1 | -0.948 | -4.38
Cc1cc2c(=O)n3c(nc2s1)CCN(C(=O)c1cnn(C)c1C)CC3 | 0.849 | 5.44
COc1cccc(CNCCc2cc(F)cc3c2OCOC3)c1 | -4.9 | -27.3
NC(=O)N1CC[C@H](O)[C@@H]1Cc1cccnc1 | 1.51 | 0.815
COc1c(CNCc2ccc(CN(C)C)cc2)c(C)nn1C | 2.29 | -30.1
NC(=O)c1cc(C2CCCN(C(=O)CCc3ccsc3)C2)n[nH]1 (centres undefined) | -5.77 | 21.2
COc1ccc(C(=O)N2C[C@@H](CN3CCOCC3)[C@@H](CO)C2)c(C)c1 | -0.54 | 2.18
CS(=O)(=O)CCNC(=O)C1(c2cccc(Cl)c2)CCCCC1 | 1.2 | -20.3
Cc1c(O)oc(-c2ccc(Br)cc2)nc1=O | -1.84 | -45.4
COCCC(=O)N1CCC(c2noc3nc(C)cc(C(F)(F)F)c23)CC1 | 1.68 | 8.3
Cc1nc(NCc2cccnc2)c2c(n1)c(C)nn2C | 10.4 | -31.1
O=C(NCC1CC1)C1CCC2(CCN(C(=O)c3ccccn3)CC2)O1 (centres undefined) | -1.39 | 1.47
Cc1ccc([C@@H]2CN(S(=O)(=O)c3cccs3)C[C@H]2N(C)C)cc1 | -0.804 | 19.8
